We go through five compounds from PubChem BioAssay (NCATS).

Assay [1] in a line: AP1 Signaling Pathway (AID 357; active means well fitted curve in either direction with a large enough effect, not every such curve was filed as active;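 further: ME-180 reporter cells stimulated with EGF at its EC50 level; on the % scale 0 is the no-effect control and ±100 the full control effect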). Conditions: ME-180 AP-1-bla reporter, EGF-induced, beta-lactamase ratio, 5 h; at 7.69 µM (top of the series) unless noted. Put shortly: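 First, ME-180 AP-1-bla cells were cultured overnight at 37 °C in low-serum Opti-MEM. Next, titrated compounds with EC50 EGF were incubated 5 hours. Finally, CCF4 was added for 2.5 hours and the 460/530 nm ratio recorded.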

Assay [2] has as its target Cytochrome P450 1A2 (Homo sapiens) (UniProt P05177). Kind of assay: p450-cyp1a2 (AID 410; calls by dose curve; further: potency means the concentration at half of the fitted maximal effect). Put shortly: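 Human CYP1A2 (20nM) demethylated Luciferin-ME at its Km (100uM) in 100mM KPO4. After 10 min compound preincubation, NADPH regeneration ran the reaction 60 min at room temperature. Luciferin was read by luminescence, normalized to 57 uM furafylline.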
Assay [3] is described as follows: NFAT Signaling Pathway (AID 444; active means well fitted curve in either direction with a large enough effect, not every such curve was filed as active;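 further: carbachol stimulus at about its EC50 of 1 µM final; on the % scale 0 is the no-effect control and ±100 the full control effect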). Conditions: Jurkat NFAT-bla M1, carbachol, beta-lactamase ratio, 5 h; at 7.69 µM (top of the series) unless noted. In short, it runs like this:
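Jurkat cells with NFAT-driven β-lactamase reporter and co-expressed M1 receptor, stimulated with carbachol (final 1 uM, ~EC50), compound titration, 5 h at 37 °C. CCF4 loaded 1 h at RT; 460/530 nm ratio gave %activity and AC50.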

Assay [4] can be described thus: Stat Signaling Pathway (AID 446; active means well fitted curve in either direction with a large enough effect, not every such curve was filed as active;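 further: ME-180 cervical cancer cells given 40 pM IL-6 alongside compound; SIE-controlled beta-lactamase reporter measured as 460/530 nm FRET emission ratio; on the % scale 0 is the no-effect control and ±100 the full control effect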). Put shortly: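 Reporter line: ME-180 cervical carcinoma, SIE-beta-lactamase. Treatment: compound with 40 pM IL-6, 5 hrs, 37 C, in low-serum OPTI-MEM with 10 mM HEPES pH 7.3. Detection: 460/530 nm fluorescence.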
Assay [5] deals with Glucocorticoid receptor (Homo sapiens) (UniProt P04150). Nature of the assay: GR-GFP Redistribution (AID 450;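 active means compounds whose dose series gives a full or clear partial fitted curve of increased nuclear translocation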; further: potency means the concentration at half of the fitted maximal effect). Conditions: U2OS GR-GFP nuclear translocation, laser cytometry, 2 h.
The target is the same in assay [6]. Nature of the assay: GR-EFC Redistribution (AID 451; calls by dose curve; further: potency means the concentration at half of the fitted maximal effect). The following applies: CHO-K1 GR-EFC translocation, beta-gal luminescence, 2 h. Put shortly: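 CHO-K1 cells expressing nuclear EA and GR-ED fragments of b-gal; compounds titrated up to 46 uM final, 2 h at 37 C. GR nuclear translocation read as complemented b-gal luminescence after 1 h RT detection.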
Assay [7] has as its target Mitogen-activated protein kinase 10 (Mus musculus) (UniProt Q61831). Kind of assay: JNK3 AlphaScreen Assay (AID 530; active means well fitted curve in either direction with a large enough effect, not every such curve was filed as active;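 further: kinase came from lysate of stimulated human HepG2 cells; signal reports phosphorylation of biotinylated GST-cJun 1-79 at Ser73 with 10 µM ATP; on the % scale 0 is the no-effect control and ±100 the full control effect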). Put shortly: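 qHTS format: compounds tested as titrations against IL-1beta/TNF-alpha-activated HepG2 lysate JNK3 with biotin-GST-cJun substrate and 10 uM ATP at room temperature. Loss of anti-phospho-cJun AlphaScreen signal indicates inhibition.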
For assay [8], the target named is Cytochrome P450 3A4 (Homo sapiens) (UniProt P08684). Nature of the assay: qHTS Assay for Inhibitors and Substrates of Cytochrome P450 3A4 (AID 884). Further: potency means the concentration at half of the fitted maximal effect; nearly all actives have a fitted effect of over 50% in size. In short, it runs like this: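 20 nM human CYP3A4 with 25 uM Luciferin-PPXE (at KM) in 200 mM KPO4, preincubated 10 min with compound; NADPH regeneration started a 60 min RT reaction. Luciferin detected by luminescence, normalized to 57 uM ketoconazole as full inhibition.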
Cytochrome P450 3A4 (Homo sapiens), sequence (P08684 whole entry, looked up): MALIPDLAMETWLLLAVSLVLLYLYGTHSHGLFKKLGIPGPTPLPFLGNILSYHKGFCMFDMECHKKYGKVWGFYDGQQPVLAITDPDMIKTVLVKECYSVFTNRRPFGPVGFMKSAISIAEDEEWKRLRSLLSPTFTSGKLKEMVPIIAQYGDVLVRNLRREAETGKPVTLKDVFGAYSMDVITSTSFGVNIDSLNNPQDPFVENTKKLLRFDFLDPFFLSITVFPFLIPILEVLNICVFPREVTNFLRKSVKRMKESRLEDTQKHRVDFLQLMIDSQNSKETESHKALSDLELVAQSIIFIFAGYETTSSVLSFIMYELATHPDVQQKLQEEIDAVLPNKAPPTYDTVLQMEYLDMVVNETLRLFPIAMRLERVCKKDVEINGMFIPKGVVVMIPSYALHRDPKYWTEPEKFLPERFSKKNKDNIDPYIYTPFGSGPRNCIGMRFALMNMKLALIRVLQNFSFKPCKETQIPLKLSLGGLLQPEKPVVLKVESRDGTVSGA
(qHTS replaces the single test concentration by a dilution series.)

Assay [9] has the same target. Nature of the assay: qHTS Assay for Activators of Cytochrome P450 3A4 (AID 885). Further: nearly all actives have a fitted effect of over 65% in size. In short, it runs like this:
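Signal was normalized against complete inhibition by 57 uM ketoconazole. The reaction used 20nM CYP3A4 with 25uM Luciferin-PPXE, 10-min compound preincubation and a 60-min NADPH-supported step at RT.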

Assay [10] addresses Cytochrome P450 2D6 (Homo sapiens) (UniProt P10635). Nature of the assay: qHTS Assay for Inhibitors and Substrates of Cytochrome P450 2D6 (AID 891). Further: potency means the concentration at half of the fitted maximal effect; nearly all actives have a fitted effect of over 60% in size. Put shortly:
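Human CYP2D6 (5 nM) with 30 uM Luciferin-ME EGE (at Km) in 100 mM KPO4, compound preincubated 10 min, then NADPH regeneration system for 60 min at room temperature. Luciferin read by luminescence; normalized to 1.43 uM quinidine.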

Assay [11] concerns the target Cytochrome P450 2C19 (Homo sapiens) (UniProt P33261). Kind of assay: qHTS Assay for Inhibitors and Substrates of Cytochrome P450 2C19 (AID 899). Further: potency means the concentration at half of the fitted maximal effect; nearly all actives have a fitted effect of over 60% in size. Put shortly:
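5 nM human CYP2C19 with 10uM Luciferin-H EGE (at KM) in 50mM KPO4, compound preincubated 10 min at 37C, then NADPH regeneration for 60 min at 37C. Luciferin read by luminescence after detection reagent; normalized to 57uM ketoconazole as full inhibition.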

The target of assay [12] is Dual specificity protein kinase CLK4 (Homo sapiens) (UniProt Q9HAZ1). Nature of the assay: qHTS Assay for Inhibitors of CDC-like Kinase 4 (ADP-Glo Assay) (AID 1771). Further: nearly all actives have a fitted effect of over 70% in size. Further: potency means the concentration at half of the fitted maximal effect. In short, it runs like this:
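Clk4 (25 nM) was incubated 1 hr at room temperature with 100 uM RS repeat peptide and 1 uM ATP in buffer with 2 mM MgCl2, 0.5 mM EGTA, 2.5 mM DTT. ADP formed was quantified by ADP-Glo luminescence.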

The target is the same in assay [13]. Kind of assay: qHTS Assay for Inhibitors of CDC-like Kinase 4 (ADP-FP Assay) (AID 1795). Further: nearly all actives have a fitted effect of over 60% in size. Further: potency means the concentration at half of the fitted maximal effect. In short, it runs like this: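 Recombinant Clk4 (6.25 nM) phosphorylated 100 uM RS repeat peptide with 1 uM ATP in 25 mM Tris pH 7.5, 10 mM MgCl2, 0.5 mM EGTA, 2.5 mM DTT, 0.01% Triton X-100 for 1 h. ADP was detected by Transcreener ADP2 competitive fluorescence polarization after 30 min at room temperature.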

The target of assay [14] is Ubiquitin carboxyl-terminal hydrolase 1 (Homo sapiens) (UniProt O94782). Nature of the assay: Inhibitors of USP1/UAF1: Pilot qHTS (AID 504865).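 Further: rhodamine fluorescence freed from ubiquitin-rhodamine substrate followed over time; top concentration of the series differs between compounds; on the % scale 0 is the no-effect control and ±100 the full control effect; nearly all actives have a fitted effect of over 35% in size.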 Put shortly: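 USP1/UAF1 complex at 1 nM preincubated 15 min at room temperature with compound, then Ub-Rho substrate added at 150 nM final. Fluorescence (480/540 nm) read kinetically in 50 mM HEPES pH 7.8, 0.5 mM EDTA, 1 mM TCEP, 0.1 mg/ml BSA, 0.01% Tween-20.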

Assay [15] has as its target Rap guanine nucleotide exchange factor 3 (Homo sapiens) (UniProt O95398). Kind of assay: Confirmatory qHTS for antagonist of cAMP-regulated guanine nucleotide exchange factor 3 (EPAC1) (AID 1645880).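 Further: plate controls were DMSO only for no effect and full effect of the ATA control for full effect; nearly all actives have a fitted effect of over 55% in size.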 Conditions: EPAC1 Rap1B-BODIPY-GDP exchange, fluorescence; activity, negative = inhibition: at 115 µM (top of the series). In short, it runs like this:
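Nucleotide exchange uses 100 nM EPAC1, 250 nM RAP1B-BODIPY-GDP and 50 uM GDP, with compounds in a concentration-titration series. After 5 min at room temperature, fluorescence (480 nm ex/540 nm em) is read every 5 min for 30 min. Data are normalized to control ATA and DMSO.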

Assay [16] shares this target. Nature of the assay: Confirmatory qHTS for agonist of cAMP-regulated guanine nucleotide exchange factor 3 (EPAC1) (AID 1645881). Further: nearly all actives have a fitted effect of over 75% in size. Further: potency means the concentration at half of the fitted maximal effect.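 On activation: EPAC1 catalysed release of BODIPY-GDP from Rap1B seen as fluorescence loss; 100% = effect of cAMP agonist control.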
For assay [17], the target named is Rap guanine nucleotide exchange factor 4 (Homo sapiens) (UniProt Q8WZA2). Kind of assay: Confirmatory qHTS for agonist of cAMP-regulated guanine nucleotide exchange factor 4 (EPAC2) (AID 1645884). Further: nearly all actives have a fitted effect of over 65% in size. Further: potency means the concentration at half of the fitted maximal effect.
Rap guanine nucleotide exchange factor 4 (Homo sapiens), sequence (Q8WZA2 whole entry, looked up): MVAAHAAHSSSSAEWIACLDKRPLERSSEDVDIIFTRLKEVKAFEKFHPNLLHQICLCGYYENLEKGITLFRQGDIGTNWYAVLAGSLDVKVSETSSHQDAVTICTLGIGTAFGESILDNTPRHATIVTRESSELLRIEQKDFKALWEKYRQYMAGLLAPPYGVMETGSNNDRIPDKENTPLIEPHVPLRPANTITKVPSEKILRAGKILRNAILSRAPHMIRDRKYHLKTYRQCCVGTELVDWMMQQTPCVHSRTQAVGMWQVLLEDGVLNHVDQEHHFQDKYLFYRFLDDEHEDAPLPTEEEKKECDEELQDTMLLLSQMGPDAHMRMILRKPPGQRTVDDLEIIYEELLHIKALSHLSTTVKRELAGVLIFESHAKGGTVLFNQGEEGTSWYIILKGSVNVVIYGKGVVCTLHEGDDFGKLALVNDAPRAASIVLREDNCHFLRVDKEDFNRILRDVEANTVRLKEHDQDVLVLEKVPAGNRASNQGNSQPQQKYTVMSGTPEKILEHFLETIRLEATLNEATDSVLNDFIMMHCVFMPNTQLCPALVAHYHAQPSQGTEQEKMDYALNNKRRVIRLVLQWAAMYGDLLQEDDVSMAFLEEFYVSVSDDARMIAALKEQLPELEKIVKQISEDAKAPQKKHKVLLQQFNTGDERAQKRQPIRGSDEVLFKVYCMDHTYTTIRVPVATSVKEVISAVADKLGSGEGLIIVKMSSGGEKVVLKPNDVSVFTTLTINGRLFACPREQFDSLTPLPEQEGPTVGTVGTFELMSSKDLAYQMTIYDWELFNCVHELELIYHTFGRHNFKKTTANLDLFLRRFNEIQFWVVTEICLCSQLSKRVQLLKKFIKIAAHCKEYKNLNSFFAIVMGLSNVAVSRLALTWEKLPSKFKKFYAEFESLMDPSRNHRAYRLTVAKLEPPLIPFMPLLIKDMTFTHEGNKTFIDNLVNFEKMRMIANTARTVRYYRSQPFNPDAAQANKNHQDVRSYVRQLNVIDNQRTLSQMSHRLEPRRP
For assay [18] the target is unchanged. Nature of the assay: Confirmatory qHTS for antagonist of cAMP-regulated guanine nucleotide exchange factor 4 (EPAC2) (AID 1645885). Further: nearly all actives have a fitted effect of over 25% in size. Further: potency means the concentration at half of the fitted maximal effect.
The target of assay [19] is Lysosomal acid glucosylceramidase (Homo sapiens) (UniProt P04062). Kind of assay: Glucocerebrosidase-p2 (AID 348; in the data active means potency below about 10 µM; further: potency means the concentration at half of the fitted maximal effect). The following applies: purified GBA, blue fluorogenic substrate, 40 min. Put shortly:
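Compounds titrated from 0.6 nM upwards against 0.2 nM enzyme in pH 5.9 citric acid/KH2PO4, taurocholate, tween-20; blue fluorogenic substrate 80 uM, 40 min room temperature, stopped and read Ex 365/Em 440 for AC50.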

Assay [20] deals with 3',5'-cyclic-AMP phosphodiesterase 4B (Homo sapiens) (UniProt Q07343). Kind of assay: qHTS Assay for Inhibitors of PDE-IV (AID 607; active means well fitted activation curve with a large enough effect in the main read-out, with a control signal flat, not every such curve was filed as active; further: % of control where 0% means no effect). Put shortly:
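Cell-based read-out of cAMP via a modified cyclic nucleotide-gated channel and membrane potential dye (535/590 nm) in HEK293 cells expressing PDE4 endogenously. Compounds tested up to 22.9 uM final; 100 uM RO 20-1724 reference.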

Assay [21] concerns the target Dual specificity protein kinase CLK4 (Homo sapiens) (UniProt Q9HAZ1). Nature of the assay: qHTS Assay for Inhibitors of CDC-like Kinase 4 (Kinase-Glo Assay) (AID 1770). Further: on the % scale 0 is the no-effect control and ±100 the full control effect; nearly all actives have a fitted effect of over 65% in size. In short, it runs like this: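 25 nM Clk4 with 100 uM RS repeat peptide and 1 uM ATP (final) in Tris pH7.5, 10 mM MgCl2, 4.5 h at room temperature. Remaining ATP measured by Kinase-Glo luciferase luminescence.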

Assay [22] deals with Tumor susceptibility gene 101 protein (Homo sapiens) (UniProt Q99816). Nature of the assay: qHTS Assay for Iinhibitors of HIV-1 Budding by Blocking the Interaction of PTAP/TSG101: Hit Validation (AID 651600). Further: potency means the concentration at half of the fitted maximal effect; nearly all actives have a fitted effect of over 70% in size. Put shortly: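 Fluorescence polarization binding assay: Tsg101 binding domain (10 uM) mixed with compounds and FITC-labeled PTAP peptide (50 nM) in HEPES pH 7.5, 0.15 M NaCl, 0.01% Tween 20, EDTA, TCEP; 20 min at r.t.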
Tumor susceptibility gene 101 protein (Homo sapiens), sequence (Q99816 whole entry, looked up, the tested form may be a part): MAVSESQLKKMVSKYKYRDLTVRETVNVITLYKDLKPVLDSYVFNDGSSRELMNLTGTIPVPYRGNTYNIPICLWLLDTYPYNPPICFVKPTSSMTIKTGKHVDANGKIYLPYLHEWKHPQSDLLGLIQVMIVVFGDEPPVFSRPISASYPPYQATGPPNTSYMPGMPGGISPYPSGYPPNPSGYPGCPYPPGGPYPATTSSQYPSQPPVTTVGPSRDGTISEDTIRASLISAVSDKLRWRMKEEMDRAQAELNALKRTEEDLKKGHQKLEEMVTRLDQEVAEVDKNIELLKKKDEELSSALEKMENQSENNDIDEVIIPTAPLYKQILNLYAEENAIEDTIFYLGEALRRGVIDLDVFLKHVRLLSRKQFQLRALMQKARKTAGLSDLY

The target in assay [23] is Rap guanine nucleotide exchange factor 3 (Homo sapiens) (UniProt O95398). Kind of assay: Counterscreen qHTS for agonist of cAMP-regulated guanine nucleotide exchange factor 3 (EPAC1) (AID 1645889). Further: potency means the concentration at half of the fitted maximal effect; nearly all actives have a fitted effect of over 40% in size. Put shortly:
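Rap1B–BODIPY-GDP (250 nM) with 50 uM GDP; compounds pin-transferred to 9.74 nM–152 uM final (activator) or from 7.32 nM upwards (inhibitor). Fluorescence Ex/Em 480/540 nm read at 5 and 30 min, then after adding cAMP or buffer, at room temperature.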

Assay [24] is described as follows: qHTS Assay for Identification of Small Molecule Agonists for Hypoxia Response Element Signaling Pathway (AID 914; active means well fitted activation curve with a large enough effect in the signal ratio, with a control signal flat, not every such curve was filed as active; the % refers to the signal ratio; further: potency means the concentration at half of the fitted maximal effect). The following applies: ME-180 (cervical carcinoma) HRE-bla reporter, beta-lactamase ratio, CoCl2, 17 h; activation: stronger effect = higher value. In short, it runs like this:
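HRE-bla ME-180 cells, overnight plating in Opti-MEM with 0.5% dialyzed FBS; cpd titration + EC50 CoCl2, 17 h, 37 degrees Celsius; CCF4 2.5 h RT; 460/530 nm ratio; AC50.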

Molecules are shown by their SMILES. Unmarked numbers belong to inactive results. Inconclusive results are not listed. Active and inactive are the calls of the source. Unless noted, the call rests on the fitted dose curve; in most records, active means well fitted curve in the direction sought with a large enough effect; inconclusive means small, poorly fitted or top-dose-only effect, or another doubt; inactive means no such curve, though single readings can be large; an effect the other way counts as inactive or inconclusive. Where only a bound is given, the exact number is not on record here.

Cytochrome P450 2C19 (Homo sapiens), sequence (P33261 whole entry, looked up): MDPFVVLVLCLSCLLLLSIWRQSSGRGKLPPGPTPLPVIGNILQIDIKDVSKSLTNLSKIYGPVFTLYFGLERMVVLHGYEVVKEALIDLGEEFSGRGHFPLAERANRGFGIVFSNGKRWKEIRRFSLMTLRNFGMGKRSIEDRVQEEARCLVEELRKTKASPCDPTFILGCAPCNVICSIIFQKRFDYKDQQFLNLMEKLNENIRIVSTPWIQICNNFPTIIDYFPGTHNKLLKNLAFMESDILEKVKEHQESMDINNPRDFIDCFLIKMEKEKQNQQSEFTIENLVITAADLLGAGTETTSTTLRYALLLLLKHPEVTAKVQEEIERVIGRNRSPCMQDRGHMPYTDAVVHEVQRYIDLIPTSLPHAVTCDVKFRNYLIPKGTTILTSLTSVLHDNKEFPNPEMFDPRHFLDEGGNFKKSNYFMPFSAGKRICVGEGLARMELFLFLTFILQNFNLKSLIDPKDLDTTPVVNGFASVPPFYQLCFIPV
3',5'-cyclic-AMP phosphodiesterase 4B (Homo sapiens), sequence (Q07343 whole entry, looked up): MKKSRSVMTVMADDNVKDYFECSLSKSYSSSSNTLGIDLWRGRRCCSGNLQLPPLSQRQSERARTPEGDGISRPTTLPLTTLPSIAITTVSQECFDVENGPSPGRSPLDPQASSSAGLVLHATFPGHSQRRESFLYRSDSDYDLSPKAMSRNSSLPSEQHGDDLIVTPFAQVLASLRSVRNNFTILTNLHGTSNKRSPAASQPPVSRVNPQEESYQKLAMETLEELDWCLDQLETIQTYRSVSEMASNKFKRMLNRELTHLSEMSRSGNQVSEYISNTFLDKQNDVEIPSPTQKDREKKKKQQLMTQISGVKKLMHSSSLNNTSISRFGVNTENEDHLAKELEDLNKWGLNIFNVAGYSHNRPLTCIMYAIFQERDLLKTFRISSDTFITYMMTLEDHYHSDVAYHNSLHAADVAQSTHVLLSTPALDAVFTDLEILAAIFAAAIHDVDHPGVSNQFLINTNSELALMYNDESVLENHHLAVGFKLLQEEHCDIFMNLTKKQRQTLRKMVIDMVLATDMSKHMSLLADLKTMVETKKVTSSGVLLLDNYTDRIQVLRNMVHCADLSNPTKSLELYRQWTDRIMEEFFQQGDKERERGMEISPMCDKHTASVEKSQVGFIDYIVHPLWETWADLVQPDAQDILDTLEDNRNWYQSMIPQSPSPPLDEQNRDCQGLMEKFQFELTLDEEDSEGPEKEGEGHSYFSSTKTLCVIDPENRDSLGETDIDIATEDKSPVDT
Cytochrome P450 1A2 (Homo sapiens), sequence (P05177 whole entry, looked up): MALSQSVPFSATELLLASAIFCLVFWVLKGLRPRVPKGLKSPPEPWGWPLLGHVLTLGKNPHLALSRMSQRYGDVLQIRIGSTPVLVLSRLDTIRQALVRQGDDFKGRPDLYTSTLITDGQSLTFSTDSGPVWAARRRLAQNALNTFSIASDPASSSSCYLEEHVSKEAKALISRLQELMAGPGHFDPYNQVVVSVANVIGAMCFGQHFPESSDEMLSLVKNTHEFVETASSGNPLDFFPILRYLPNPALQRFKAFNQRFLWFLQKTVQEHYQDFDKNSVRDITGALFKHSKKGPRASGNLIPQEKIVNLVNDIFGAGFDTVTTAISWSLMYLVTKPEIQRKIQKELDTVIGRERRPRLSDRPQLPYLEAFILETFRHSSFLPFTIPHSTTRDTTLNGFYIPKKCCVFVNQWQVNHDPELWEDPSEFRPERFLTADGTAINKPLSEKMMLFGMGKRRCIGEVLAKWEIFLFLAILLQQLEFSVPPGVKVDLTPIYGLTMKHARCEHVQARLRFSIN
Rap guanine nucleotide exchange factor 3 (Homo sapiens), sequence (O95398 whole entry, looked up): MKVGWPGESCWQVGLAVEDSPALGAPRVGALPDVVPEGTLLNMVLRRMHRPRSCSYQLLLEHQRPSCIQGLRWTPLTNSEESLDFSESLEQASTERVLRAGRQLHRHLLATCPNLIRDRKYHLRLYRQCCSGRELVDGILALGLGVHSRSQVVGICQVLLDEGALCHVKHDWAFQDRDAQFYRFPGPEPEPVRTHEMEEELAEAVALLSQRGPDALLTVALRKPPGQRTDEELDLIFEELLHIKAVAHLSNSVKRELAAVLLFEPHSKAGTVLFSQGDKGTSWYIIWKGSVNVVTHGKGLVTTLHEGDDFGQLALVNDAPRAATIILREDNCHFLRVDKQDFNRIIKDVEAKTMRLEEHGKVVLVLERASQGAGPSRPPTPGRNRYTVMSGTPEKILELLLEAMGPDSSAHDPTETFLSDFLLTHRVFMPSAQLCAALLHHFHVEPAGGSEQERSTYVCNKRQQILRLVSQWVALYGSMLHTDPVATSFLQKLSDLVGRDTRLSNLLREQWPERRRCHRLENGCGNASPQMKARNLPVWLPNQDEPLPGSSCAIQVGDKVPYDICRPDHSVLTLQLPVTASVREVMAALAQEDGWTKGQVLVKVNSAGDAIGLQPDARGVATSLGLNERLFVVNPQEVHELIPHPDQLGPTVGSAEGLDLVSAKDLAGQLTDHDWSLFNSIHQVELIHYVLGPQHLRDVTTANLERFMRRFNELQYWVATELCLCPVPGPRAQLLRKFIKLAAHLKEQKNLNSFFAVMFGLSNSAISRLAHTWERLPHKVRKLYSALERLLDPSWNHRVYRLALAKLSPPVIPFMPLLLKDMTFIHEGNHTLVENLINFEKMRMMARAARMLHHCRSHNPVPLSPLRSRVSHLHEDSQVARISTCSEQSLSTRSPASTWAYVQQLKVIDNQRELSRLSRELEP
Dual specificity protein kinase CLK4 (Homo sapiens), sequence (Q9HAZ1 whole entry, looked up): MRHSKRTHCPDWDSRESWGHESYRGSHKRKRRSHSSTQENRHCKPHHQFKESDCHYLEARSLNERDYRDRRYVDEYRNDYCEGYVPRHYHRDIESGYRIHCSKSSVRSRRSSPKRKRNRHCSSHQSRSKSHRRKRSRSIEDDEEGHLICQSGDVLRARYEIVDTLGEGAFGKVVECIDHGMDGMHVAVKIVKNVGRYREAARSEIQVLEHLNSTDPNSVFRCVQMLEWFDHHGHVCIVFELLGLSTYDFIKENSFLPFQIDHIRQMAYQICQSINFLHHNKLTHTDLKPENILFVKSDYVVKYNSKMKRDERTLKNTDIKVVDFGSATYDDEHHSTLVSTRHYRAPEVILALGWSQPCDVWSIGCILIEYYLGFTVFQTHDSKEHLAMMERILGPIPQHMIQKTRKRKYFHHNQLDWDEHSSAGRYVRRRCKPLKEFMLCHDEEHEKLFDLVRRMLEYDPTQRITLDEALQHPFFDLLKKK

With `COc1cccc(-c2cncnc2NCc2ccccc2OC)c1`, the results for the activity change, negative = inhibition in assay [1] and in [3] were -3.02% and 6.93%, respectively. Also, the Potency in assay [2] was 3.98 µM (active); in assay [5] it was greater than 46 µM; in assay [6] it was greater than 46 µM; in assay [8], 0.501 µM (active); in assay [10] it was 7.94 µM (active); in [11] it was 2 µM (active). The Potency in assay [12] is 15.8 µM (active); in [13] it was 14.1 µM (active); in assay [18] it was 44.1 µM (active). In addition, the result in assay [4] and in assay [9] was inactive. Besides, the Potency result in assay [7], in assay [14], in [15], in assay [16] and in assay [17] was “inactive” in each case.

Turning to `CN(C)c1ncc2nc(CCc3ccccc3)c(=O)n(Cc3cccs3)c2n1`, the Potency is greater than 11.4 µM in assay [19], 1.58 µM (active) in [2] and 6.31 µM (active) in assay [11]. Besides, the activity change, negative = inhibition was 16.2% in [1] and -16.3% in [3]. The compound was called inactive in [4] and in [9]. Also, the Potency result in assay [20], in assay [21], in assay [12], in assay [15], in [16] and in assay [17] was “inactive” each time. In [18], the Potency entry is “inactive”.

Consider `COc1cccc(Cn2c(=O)c(CCc3ccccc3)nc3cnc(N4CCN(C)CC4)nc32)c1`, for which the Potency in assay [19] was greater than 11.4 µM; in assay [2], 15.8 µM (active); in [5] it was greater than 9.22 µM; in assay [11] it was 7.94 µM (active). For the same compound, the activity change, negative = inhibition in assay [1] is -3.73%; in [3], 8.33%. The compound was called inactive in [4] and in assay [9]. Further, the Potency result in assay [20], in assay [14], in assay [15], in assay [16], in assay [17] and in [18] was “inactive” each time.

For `CCN1C(=O)c2cccc3c(N)ccc(c23)C1=O`, the Potency is 2.06 µM (active) in assay [22]; 100 µM (active) in [16]; 100 µM (active) in [17]; 75.7 µM (active) in assay [18]; 35.5 µM (active) in [23]. Besides, the Potency result in assay [15] was “inactive”.

As for `CN1CCN(c2ncc3nc(-c4cn(C)c5ccccc45)c(=O)n(CCC#N)c3n2)CC1`, the activity change, negative = inhibition in [1] was -1.18%. The Potency in [2] is 15.8 µM (active); in assay [5], greater than 9.22 µM; in assay [6], greater than 46 µM; in [24] it was 3.16 µM (active). The Potency entry in assay [20], in [21], in assay [12], in assay [13], in assay [15] and in assay [16] was “inactive” in each case. In addition, the Potency entry in [17] and in [18] was “inactive” each time. In addition, the compound was classed as inactive in [9].
